Records with an inconclusive call do not appear. Calls of active or inactive are those of the source. Unless noted, calls follow the shape of the dose curve; as a rule, active = well fitted cell-killing curve with a large enough effect; inconclusive = small, poorly fitted or top-dose-only effect, or effect the other way; inactive = no such curve, though single readings can be large or run the other way.
What was measured:
[1] = Quantitative High-Throughput drug screen in 47 multiple myeloma cell lines against the NCATS MIPE library collection: KMS28PE_JCRB cell viability assay (AID 1918983); also: nearly all actives have a fitted effect of over 35% in size
How it was run: (§1)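 Myeloma cells (500/well) treated with MIPE 4.0 compounds for 48 h at 37 °C, 5% CO2. Viability read as ATP via CellTiter-Glo luminescence after 5 min at RT; DMSO-only wells = 100%, media-only = 0% viability.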

[2] = Quantitative High-Throughput drug screen in 47 multiple myeloma cell lines against the NCATS MIPE library collection: L363_DSMZ cell viability assay (AID 1918984); also: nearly all actives have a fitted effect of over 40% in size
How it was run: as §1

[3] = Quantitative High-Throughput drug screen in 47 multiple myeloma cell lines against the NCATS MIPE library collection: OCIMY5_PLB cell viability assay (AID 1918988); also: nearly all actives have a fitted effect of over 65% in size
How it was run: as §1

[4] = Quantitative High-Throughput drug screen in 47 multiple myeloma cell lines against the NCATS MIPE library collection: OPM1_PLB cell viability assay (AID 1918989); also: nearly all actives have a fitted effect of over 40% in size
How it was run: as §1

[5] = Quantitative High-Throughput drug screen in 47 multiple myeloma cell lines against the NCATS MIPE library collection: RPMI8226_ATCC cell viability assay (AID 1919871); also: nearly all actives have a fitted effect of over 30% in size
How it was run: as §1

[6] = Quantitative High-Throughput drug screen in 47 multiple myeloma cell lines against the NCATS MIPE library collection: OPM2_DSMZ cell viability assay (AID 1919872); also: nearly all actives have a fitted effect of over 30% in size
How it was run: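 Primary qHTS used for cherry-picking: cells at 500/well, library compounds for 48 h (37C, 5% CO2), luminescent ATP assay.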

[7] = Quantitative High-Throughput drug screen in 47 multiple myeloma cell lines against the NCATS MIPE library collection: KMS28BM_JCRB cell viability assay (AID 1919874); also: nearly all actives have a fitted effect of over 35% in size
How it was run: as §1

[8] = qHTS drug screen for cell cycle checkpoint inhibitors in PARPi-resistant BRCA-mutant ovarian cancer cell lines. (AID 1963452; calls by dose curve); conditions: PEO1/OlaR viability, CellTiter-Glo luminescence, 96 h; for Z-AUC: stronger effect = lower value
How it was run: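 PEO1, PEO4 and PEO1/OlaR ovarian cancer cells, 600 per well, exposed 96 h at 37C to a dilution series. Viability read by CellTiter-Glo luminescence, normalized to DMSO and empty wells; activity summarized as Z-AUC.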

[9] = qHTS for identification of novel therapeutic agents for treatment of microphthalmiaassociated transcription factor (MiT) renal cell carcinoma (RCC) (AID 1963991; calls by dose curve); conditions: CellTiter-Glo, 48 h; for z-score: stronger effect = lower value
How it was run: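 Three TFE3-fusion RCC cell lines (UOK109, UOK124, UOK145), 500 cells/well, were exposed to the 1912-compound MIPE 4.0 library for 48 hours at 37 C. Viability was read by CellTiter-Glo luminescence, normalised to DMSO (100%) and empty wells (0%), with 11-concentration curve fits.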

[10] = Quantitative High-Throughput drug screen in 47 multiple myeloma cell lines against the NCATS MIPE library collection: OCIMY7_PLB cell viability assay (AID 1918987); also: nearly all actives have a fitted effect of over 65% in size
How it was run: as §1

[11] = Quantitative High-Throughput drug screen in 47 multiple myeloma cell lines against the NCATS MIPE library collection: SKMM1_PLB cell viability assay (AID 1919863); conditions: SKMM1 myeloma viability, CellTiter-Glo ATP, 48 h; viability: stronger effect = lower value; also: nearly all actives have a fitted effect of over 35% in size
How it was run: as §1

[12] = Quantitative High-Throughput drug screen in 47 multiple myeloma cell lines against the NCATS MIPE library collection: U266_ATCC cell viability assay (AID 1919864); also: nearly all actives have a fitted effect of over 35% in size
How it was run: as §1

[13] = Quantitative High-Throughput drug screen in 47 multiple myeloma cell lines against the NCATS MIPE library collection: XG6_PLB cell viability assay (AID 1919865); also: nearly all actives have a fitted effect of over 40% in size
How it was run: as §1

[14] = Quantitative High-Throughput drug screen in 47 multiple myeloma cell lines against the NCATS MIPE library collection: XG1_PLB cell viability assay (AID 1919866); also: nearly all actives have a fitted effect of over 35% in size
How it was run: as §1

[15] = Quantitative High-Throughput drug screen in 47 multiple myeloma cell lines against the NCATS MIPE library collection: VP6_DJ cell viability assay (AID 1919867); also: nearly all actives have a fitted effect of over 40% in size
How it was run: as §1

[16] = Quantitative High-Throughput drug screen in 47 multiple myeloma cell lines against the NCATS MIPE library collection: UTMC2_PLB cell viability assay (AID 1919868); conditions: CellTiter-Glo ATP luminescence, 48 h; viability (% of DMSO control): at 45.8 µM (top of the series) unless noted; also: nearly all actives have a fitted effect of over 55% in size
How it was run: as §1

[17] = Quantitative High-Throughput drug screen in 47 multiple myeloma cell lines against the NCATS MIPE library collection: PE2_PLB cell viability assay (AID 1919869); also: nearly all actives have a fitted effect of over 35% in size
How it was run: as §1

[18] = Quantitative High-Throughput drug screen in 47 multiple myeloma cell lines against the NCATS MIPE library collection: PCM6_Riken cell viability assay (AID 1919870); also: nearly all actives have a fitted effect of over 30% in size
How it was run: as §1

[19] = Quantitative High-Throughput drug screen in 47 multiple myeloma cell lines against the NCATS MIPE library collection: KMS11_JCRBsus cell viability assay (AID 1919873); also: nearly all actives have a fitted effect of over 50% in size
How it was run: as §1

[20] = Quantitative High-Throughput drug screen in 47 multiple myeloma cell lines against the NCATS MIPE library collection: KMS34_JCRB cell viability assay (AID 1918985); also: nearly all actives have a fitted effect of over 40% in size
How it was run: as §1

[21] = measured here: PEO1 parental Z-AUC
[22] = TFE3-RCC UOK109 viability, measured here: UOK109 Z-AUC
[23] = TFE3-RCC viability, measured here: UOK124 Z-AUC
[24] = TFE3-RCC viability, measured here: UOK145 Z-AUC
Potency is read from the fitted curve at half-maximal effect.

Nc1ccn([C@@H]2CS[C@H](CO)O2)c(=O)n1
-0.547: Z-AUC ([8]; measured here: PEO4 Z-AUC)
0.923: z-score [9, 23]
-0.159: z-score [9, 22]
0.391: z-score [9, 24]
-0.233: Z-AUC [8, 21]
inactive: Potency [1] | Potency [2] | Potency [3] | Potency [4] | Potency [5] | Potency [6] | Potency [7] | Z-AUC [8] -0.72

CC(C)c1ccccc1Cc1cc(C(=O)Nc2ccc(S(=O)(=O)c3ccccc3C(C)(C)C)cc2)c(O)c(O)c1O
active: Potency [1] 16.6 µM | Potency [10] 4.69 µM | Potency [3] 4.69 µM | Potency [4] 9.35 µM | Potency [11] 13.2 µM | Potency [12] 13.2 µM | Potency [13] 7.43 µM | Potency [14] 3.72 µM | Potency [15] 5.26 µM | Potency [16] 4.69 µM | Potency [17] 5.26 µM | Potency [7] 10.5 µM
0.393: Z-AUC [8, 21]
inactive: Potency [2] | Z-AUC [8] 0.413
0.535: Z-AUC ([8]; measured here: PEO4 Z-AUC)

c1ccc2c(CCNc3ccc(Nc4ccncc4)cc3)c[nH]c2c1
inactive: Potency [6]
active: Potency [1] 18.7 µM | Potency [2] 4.69 µM | Potency [10] 8.33 µM | Potency [3] 20.9 µM | Potency [4] 18.7 µM | Potency [11] 29.6 µM | Potency [12] 20.9 µM | Potency [13] 23.5 µM | Potency [14] 20.9 µM | Potency [15] 23.5 µM | Potency [17] 16.6 µM | Potency [18] 20.9 µM | Potency [5] 20.9 µM | Potency [19] 14.8 µM | Potency [7] 11.8 µM | Potency [8] 1.23 µM
-1.4: Z-AUC [8, 21]
-1.17: Z-AUC ([8]; measured here: PEO4 Z-AUC)

CCOc1cc2ncc(C#N)c(Nc3ccc(F)c(Cl)c3)c2cc1NC(=O)C=CCN(C)C
active: Potency [1] 14.8 µM | Potency [20] 4.69 µM | Potency [10] 0.0743 µM | Potency [3] 0.264 µM | Potency [4] 11.8 µM | Potency [11] 16.6 µM | Potency [12] 18.7 µM | Potency [13] 2.64 µM | Potency [14] 10.5 µM | Potency [15] 4.69 µM | Potency [16] 0.296 µM | Potency [17] 5.9 µM | Potency [5] 10.5 µM | Potency [6] 14.8 µM | Potency [19] 2.64 µM | Potency [7] 3.32 µM | Potency ([9]; TFE3-RCC UOK109 viability, active = Z-AUC below -0.8 in all three lines) 0.0118 µM
-1.47: z-score [9, 23]
-2.91: z-score [9, 22]
-1.07: z-score [9, 24]

CC(=O)c1c(C)c2cnc(Nc3ccc(N4CCNCC4)cn3)nc2n(C2CCCC2)c1=O
active: Potency [1] 18.7 µM | Potency [2] 23.5 µM | Potency [3] 11.8 µM | Potency [4] 18.7 µM | Potency [11] 16.6 µM | Potency [13] 14.8 µM | Potency [14] 14.8 µM | Potency [15] 18.7 µM | Potency [17] 18.7 µM | Potency [18] 5.9 µM | Potency [5] 2.09 µM | Potency [19] 20.9 µM | Potency [7] 23.5 µM

C1Cc2[nH]nc(-c3nn[nH]n3)c2C1
-0.646: Z-AUC ([8]; measured here: PEO4 Z-AUC)
inactive: Potency [1] | Potency [2] | Potency [13] | Potency [14] | Potency [17] | Potency [18] | Potency [5] | Potency [6] | Potency [7] | Z-AUC [8] -0.759
-0.0239: z-score [9, 22]
-0.47: Z-AUC [8, 21]
0.169: z-score [9, 24]
0.708: z-score [9, 23]

O=C(O)Cn1nnc(-c2cc(N3CCC(Oc4cc(F)ccc4Br)CC3)no2)n1
-1.41: Z-AUC ([8]; measured here: PEO4 Z-AUC)
0.654: z-score [9, 22]
1.36: z-score [9, 24]
-0.799: Z-AUC [8, 21]
0.371: z-score [9, 23]
inactive: Potency [1] | Potency [2] | Potency [4] | Potency [12] | Potency [13] | Potency [14] | Potency [15] | Potency [17] | Potency [18] | Potency [5] | Potency [6] | Potency [19] | Potency [7] | Z-AUC [8] -0.81

CN1CCN(c2cc(C(=O)Nc3ccc4c(c3)-c3c(c(C(N)=O)nn3-c3ccc(F)cc3)CC4)c(Cl)cn2)CC1
active: Potency [1] 23.5 µM | Potency [2] 4.18 µM | Potency [10] 0.187 µM | Potency [3] 2.96 µM | Potency [4] 9.35 µM | Potency [11] 26.4 µM | Potency [12] 2.96 µM | Potency [14] 3.32 µM | Potency [15] 2.96 µM | Potency [16] 2.09 µM | Potency [17] 1.48 µM | Potency [18] 2.64 µM | Potency [5] 23.5 µM | Potency [6] 26.4 µM | Potency [7] 8.33 µM
0.439: Z-AUC [8, 21]
-0.0103: Z-AUC ([8]; measured here: PEO4 Z-AUC)
inactive: Z-AUC [8] 0.539

O=C(O)CCCc1c[nH]c2ccccc12
0.907: z-score [9, 22]
0.701: z-score [9, 23]
0.654: z-score [9, 24]
0.6: Z-AUC ([8]; measured here: PEO4 Z-AUC)
active: Potency [15] 26.4 µM
inactive: Potency [1] | Potency [2] | Potency [20] | Potency [4] | Potency [12] | Potency [14] | Potency [17] | Potency [6] | Potency [7] | Z-AUC [8] 0.341
0.661: Z-AUC [8, 21]

COc1cc2c(cc1-c1c(C)noc1C)ncc1[nH]c(=O)n([C@H](C)c3ccccn3)c12
active: Potency [1] 0.662 µM | Potency [20] 0.469 µM | Potency [3] 1.05 µM | Potency [4] 1.48 µM | Potency [11] 0.743 µM | Potency [13] 5.26 µM | Potency [14] 5.9 µM | Potency [15] 0.833 µM | Potency [17] 14.8 µM | Potency [18] 6.62 µM | Potency [5] 7.43 µM | Potency [19] 0.264 µM | Potency [7] 0.332 µM
inactive: Z-AUC [8] -1.31
-1.04: Z-AUC [8, 21]
-1.54: Z-AUC ([8]; measured here: PEO4 Z-AUC)

— PubChem BioAssay (NCATS)
